# Records with an inconclusive call do not appear. Calls of active or inactive are those of the source. The call rests on the fitted dose curve; in most records, active means well fitted cell-killing curve with a large enough effect in the repeat runs (not every such curve was filed as active); inconclusive means weak or mixed curves, or effect the other way; inactive means no such curve, though single readings can be large or run the other way.
# Assay: qHTS assay to identify small molecule antagonists of the estrogen related receptor signaling pathway with the pleiotropic PPARgamma coactivator (PGC) from Tox21 10K library - cell viability counter screen (AID 1224840); further: nearly all actives have a fitted effect of over 40% in size
# Details: PGC/ERR reporter cells viability, CellTiter-Fluor, 17.5 h; series mostly up to 92.4 µM; viability change, negative = cytotoxic: at the top concentration
# Description: National Center for Advancing Translational Sciences [NCATS]
# NIH Chemical Genomics Center [NCGC]
# U.S. Environmental Protection Agency [EPA]
# National Institutes of Environmental Health Sciences [NIEHS]
# National Toxicology Program [NTP]
# U.S. Food and Drug Administration [FDA]
# Estrogen related receptors (ERRs), the first orphan nuclear receptors discovered, play an important role in the control of cellular energy metabolism. ERRs are required for high-energy production in response to the environmental challenges. The pleiotropic PPARgamma coactivator (PGC) is a major partner of ERR and a key regulator in energy homeostasis. Together they have been implicated in the etiology of metabolic disorders such as Type 2 diabetes and metabolic syndrome. ERR-alpha was also identified as an adverse marker for breast cancer progression; ERR-alpha-positive tumors have a poor prognosis. To screen and to identify environmental compounds that perturb the ERR and PGC/ERR signaling pathways could provide valuable information for potential therapeutic or preventive measures in the treatment of metabolic disease. To differentiate true PGC/ERR antagonists or agonist from cytotoxic substances, the assay is multiplexed with cell viability assay.
# Tox21 Assay Protocol Summary:
# The PGC/ERR cells were dispensed at 2,000 cells/5 ul/well in 1536-well white plates using a Multidrop dispenser. After the assay plates were incubated at a 37 C/5% CO2 incubator for 6 hours, 23 nL of compounds dissolved in DMSO, positive and negative controls or DMSO only was transferred to the assay plate by a pin tool. The plates were incubated at 37 C for 17.5 hours. 1 ul/well of CellTiter-Fluor reagent was added into the assay plates using a Flying Reagent Dispenser. After 30-minute incubation at 37 C/5% CO2, the fluorescence intensity in the plates was measured using a ViewLux plate reader.
# On the % scale 0 is the no-effect control and ±100 the full control effect; potency means the concentration at half of the fitted maximal effect.
Structure (SMILES),"viability change, negative = cytotoxic",Potency
NC1(c2ccccc2)CCCCC1,-19% (inactive),
CCN1CCCC1CNC(=O)C(O)(c1ccccc1)c1ccccc1 (stereo not given),-0.19% [at 42.5 µM] (inactive),
COc1ccccc1OC,18.7% (inactive),
CCN(CCO)CCO,2.61% (inactive),
CC(C)c1ccc(O)cc1,6.24% (inactive),
C(COCC1CO1)OCC1CO1 (stereo not given),1.86% (inactive),
CCC1(CC)C(=O)C=CNC1=O,-3.87% [at 42.5 µM] (inactive),
C[C@H]1CCCC(=O)CCC/C=C/c2cc(O)cc(O)c2C(=O)O1,,23.4 µM (active)
Cn1c(CCCC(=O)O)nc2cc(N(CCCl)CCCl)ccc21,5.19% [at 42.5 µM] (inactive),
BrCCc1ccccc1,1.8% (inactive),
CCCOc1nn(C(=O)NS(=O)(=O)c2ccccc2C(=O)OC)c(=O)n1C,3.16% (inactive),
CCNc1nc(Cl)nc(NC(C)(C)C)n1,0.96% (inactive),
O=C(O)c1c(Cl)ccc2cc(Cl)cnc12,-2.18% (inactive),
O=C(CCl)NCO,2.69% (inactive),
CN(C)CCN(C)C,13.3% (inactive),
CCCCS(=O)(=O)Cl,6.85% (inactive),
COc1cccc([C@@]2(O)CCCC[C@@H]2CN(C)C)c1,17.1% [at 42.5 µM] (inactive),
CCN[C@@H](C)Cc1ccccc1,12.2% (inactive),
BrCC1CO1 (stereo not given),6.28% (inactive),
CCOC(=O)C(Cl)Cc1cc(-n2nc(C)n(C(F)F)c2=O)c(F)cc1Cl (stereo not given),-0.279% (inactive),

Structure (SMILES),"viability change, negative = cytotoxic",Potency
C/C(=N\NC(=O)Nc1cc(F)cc(F)c1)c1ncccc1C(=O)O,,inactive
CC(C)(O)C(Cl)(Cl)Cl,7.31% [at 42.5 µM] (inactive),
COc1ccc(C=O)cc1O,2.2% (inactive),
NC(=O)OCCCc1ccccc1,10% [at 42.5 µM] (inactive),
C#CC(C)(C)O,-0.698% (inactive),
Cc1ccc(Cl)c(O)c1,11.8% [at 42.5 µM] (inactive),
CN(C)CCc1c[nH]c2cccc(OP(=O)(O)O)c12,11.9% (inactive),
CCNP(=S)(OC)O/C(C)=C/C(=O)OC(C)C (stereo not given),-0.395% (inactive),
ClCCN1CCCC1,-3.4% [at 42.5 µM] (inactive),
CC(Cc1ccccc1)NCCCCl (stereo not given),15.7% [at 42.5 µM] (inactive),
CCC1(c2cccc(O)c2)CCCCN(C)C1 (stereo not given),17.2% [at 42.5 µM] (inactive),
Cc1ccc2c(c1)C1CN(C)CCC1N2 (stereo not given),2.92% [at 19 µM] (inactive),
CCCOC(=O)Cc1ccc(OCC(=O)N(CC)CC)c(OC)c1,10.5% [at 42.5 µM] (inactive),
CCN(CC)CCOC(=O)C(O)(c1ccccc1)c1ccccc1,3.93% [at 42.5 µM] (inactive),
COc1ccc2c(C(=O)c3ccc(Cl)cc3)c(C)n(CC(=O)O)c2c1,11.9% [at 42.5 µM] (inactive),
OP(O)c1ccccc1,4.67% (inactive),
CC(C)[N+](C)(CCC(C(N)=O)(c1ccccc1)c1ccccc1)C(C)C,11.9% [at 42.5 µM] (inactive),
CC(Cc1ccccc1)NCCn1cnc2c1c(=O)n(C)c(=O)n2C (stereo not given),-2.58% (inactive),
O=C1CCCCC1Cl (stereo not given),2.44% (inactive),
CCN(CCO)CCn1c(Cc2ccccc2)nc2c1c(=O)n(C)c(=O)n2C,1.53% [at 42.5 µM] (inactive),

# — PubChem BioAssay (Tox21)
